# Values joined by “and” are separate entries in the source; they are usually repeats but may differ in a detail not shown here. Equal entries are not always repeated. Active and inactive are the calls of the source. How the calls were made is not given here.
# Molecular target: Pantothenate synthetase (Mycobacterium tuberculosis (strain ATCC 25618 / H37Rv)) (UniProt P9WIL5)
# Experiment: Recombinant Mtb pantothenate synthetase (PanC) inhibitors, coupled enzyme, confirmatory (AID 375);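 further: 0% = full reaction with vehicle and 100% = no enzyme background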
# Conditions: coupled enzyme assay; at 10 µM, stronger effect = higher value
# Sequence of Pantothenate synthetase (Mycobacterium tuberculosis (strain ATCC 25618 / H37Rv)) (P9WIL5 whole entry, looked up): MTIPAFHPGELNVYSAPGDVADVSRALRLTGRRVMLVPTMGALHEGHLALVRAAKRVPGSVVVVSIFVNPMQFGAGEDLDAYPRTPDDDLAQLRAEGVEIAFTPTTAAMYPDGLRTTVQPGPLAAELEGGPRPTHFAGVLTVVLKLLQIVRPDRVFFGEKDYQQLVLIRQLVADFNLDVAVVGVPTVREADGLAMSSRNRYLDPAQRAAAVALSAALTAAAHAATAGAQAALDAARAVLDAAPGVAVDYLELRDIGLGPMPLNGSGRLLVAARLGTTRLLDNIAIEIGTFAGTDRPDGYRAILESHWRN
row,SMILES,inhibition
1,Cc1ccc(-n2c3c(cc(C(=O)O)c2=O)C(=O)CC(C)(C)C3)cc1,3% (inactive)
2,CC(C)C1Cc2c(C#N)c(N)sc(=S)c2CO1 (configuration not stated),2% (inactive)
3,Cc1ccc(Cn2nnc(C(=O)Nc3cccc(C)c3C)c2N)cc1,5% (inactive)
4,CCOC(=O)C1CCN(Cc2ccc(OC)c(C)c2OC)CC1,0% (inactive)
5,O=C(Cn1nnc(-c2cccc(C(F)(F)F)c2)n1)NC(=O)NCc1ccco1,0% (inactive)
6,CCCCC(=O)NCCc1cc2c(C)ccc(C)c2[nH]c1=O,0% (inactive)
7,Cc1ccc(C)c(N2C(=O)CN=C2Nc2ccccc2Cl)c1,4% (inactive)
8,Cc1cc(NS(=O)(=O)c2ccc(NC(=O)C(C)N3C(=O)c4ccccc4C3=O)cc2)nc(C)n1 (configuration not stated),1% (inactive)
9,CCOC(=O)C1CCN(C(=O)Nc2ccc(Cl)cc2Cl)CC1,0% (inactive)
10,CN(Cc1ccccc1)S(=O)(=O)c1ccc(S(=O)(=O)N2CCN(CCC#N)CC2)cc1,0% (inactive)
11,CC1C=CC(C)C(C(=O)O)C1C(=O)O (configuration not stated),0% (inactive)
12,CCN(CC)S(=O)(=O)c1ccc(NC(=O)CN(c2cccc(F)c2)S(C)(=O)=O)cc1,3% (inactive)
13,O=C(Nc1ccccc1C(=O)O)c1cccc(NC(=O)c2ccc(Br)o2)c1,0% (inactive)
14,Cc1cc(NC(=O)CCC(=O)N(CC(=O)NC2CCCC2)Cc2ccc(F)cc2)no1,0% (inactive)
15,COC(=O)c1[nH]c2cc(OC)ccc2c1NC(=O)CCN1CCCCC1,1% (inactive)
16,CCc1ccccc1NC(=O)CSC1=C(C#N)C(c2ccc(O)c(OC)c2)C2=C(CCCC2=O)N1 (configuration not stated),6% (inactive)
17,CCC(C)(C)n1nnnc1C(c1cc2cc(OC)ccc2[nH]c1=O)N1CCc2ccccc21 (configuration not stated),0% (inactive)
18,Nc1ccc(C(=O)O)c(O)c1,1% (inactive) and 0% (inactive)
19,CS(=O)(=O)N1CCN(c2ccccc2NC(=O)c2cccs2)CC1,2% (inactive)
20,CCOC(=O)C1=C(C)NC(SC(C)=O)=NC1c1ccc(OC(C)=O)c(OC)c1 (configuration not stated),4% (inactive)
21,O=C(CN1C(=O)C2CC=C(Cl)CC2C1=O)Nc1ccc(C(=O)O)cc1 (configuration not stated),0% (inactive)
22,CCn1cc(C(=O)O)c(=O)c2ccc(C)nc21,0% (inactive)

# Reference: PubChem BioAssay
